Assay [1] can be described thus: qHTS Assay for Lipid Storage Modulators (AID 1519; calls by dose curve; for activity change, negative = inhibition: % is set by controls: 0 for no effect and ±100 for the full control effect). The following applies: Drosophila S3 cells, BODIPY lipid droplet/cell ratio, laser cytometry, cells loaded with oleic acid. The method, boiled down: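 Cells seeded at 5,000 per well were treated with compounds over a concentration series and loaded with oleic acid (400 uM, as added). Lipid droplet fluorescence (488 nm excitation, 500-530 nm channel) was read by laser-scanning cytometry and normalized to 20 uM Triacsin C.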
On the technique in general: qHTS replaces the single test concentration by a dilution series.

The target in assay [2] is Alpha-galactosidase A (Homo sapiens) (UniProt P06280). Put plainly: Counterscreen for Glucocerebrosidase Inhibitors: qHTS Assay for Human alpha-Galactosidase at pH 4.5 (AID 992). Note: 0% is about no effect. The method, boiled down:
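Fluorogenic 1536-well qHTS at pH 4.5 (citrate, Tween-20): 2 nM enzyme, 80 uM 4-MU-alpha-galactoside, 20 min room temperature, NaOH/glycine stop. Titration 0.7 nM to 77 uM, data normalized to no-enzyme and full-activity controls, Hill-fitted AC50.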

Assay [3] concerns the target alpha-glucosidase (Oryza sativa, rice) (UniProt Q653V4). Put plainly: Counterscreen for Glucocerebrosidase Inhibitors: qHTS Assay for Rice alpha-Glucosidase at pH 5.0 (AID 997).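 Note: 0% = full activity with enzyme and -100% = basal without enzyme.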 The method, boiled down:
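Endpoint fluorogenic assay at pH 5.0: compounds (0.7 nM to 77 uM) titrated against 4 nM rice enzyme and 400 uM 4-MU-alpha-glucoside for 20 min at room temperature; NaOH/glycine stop, read ex 365/em 440 nm, Hill-fitted AC50.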

The target in assay [4] is DNA repair nuclease/redox regulator APEX1 (Homo sapiens) (UniProt P27695). Put plainly: qHTS Validation Assay for Inhibitors of the Human Apurinic/apyrimidinic Endonuclease 1 (APE1) (AID 1705;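 note: TAMRA fluorescence gain over two minutes as APE1 cuts a quenched THF abasic duplex; % is set by controls: 0 for no effect and ±100 for the full control effect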). The method, boiled down:
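qHTS, 1536-well. APE1 + cpd 15 min RT → 50 nM TAMRA/BHQ-2 THF-abasic dsDNA substrate → kinetic fluorescence, 3 reads/60 s; delta(read3−read1) = reaction progress. No-enzyme buffer = negative control.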

The nature of assay [5]: Counterscreen for APE1 Inhibitors: Fluorescent Dye Displacement Validation Assay (AID 1707).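 Note: plate controls were ThO with dsDNA and no compound for no effect and ThO without dsDNA for full effect.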 The method, boiled down:
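Counterscreen flags promiscuous DNA binders: compounds displacing ThO from duplex DNA (abasic THF site, 50 nM) reduce 540 nm emission (480 nm excitation). ThO 250 nM final; Tris-HCl pH 7.5 with NaCl, MgCl2 and Tween-20.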

A short description of assay [6]: Cell Viability - LYMP2-023 (AID 975).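 Note: cellular ATP measured by luciferase luminescence as viability proxy; cells exposed to compound for 24 hours at 37 °C; plate controls were DMSO only for no effect and 92 µM tetraoctylammonium bromide control for full effect; nearly all actives have a fitted effect of over 55% in size.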 The method, boiled down: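 CellTiter-Glo luminescence after 30 min at room temperature; decrease in intracellular ATP reflects toxicity. Cells: human lymphoblastoid line, 2500/well, 24 hr compound exposure at 37 C. AC50 fitted to standard Hill equation from concentration-response.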
Assay [7] in a line: Cell Viability - LYMP2-025 (AID 976).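 Note: plate controls were DMSO only for no effect and tetraoctylammonium bromide control for full effect.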 The method, boiled down:
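CellTiter-Glo luminescence (cellular ATP) after 24 h compound exposure at 37 C; LYMP2-025 human lymphoblastoid cells, 2500/well, complete medium. Tetraoctylammonium bromide positive control. AC50 by Hill equation fit of qHTS concentration-response.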

Assay [8] is described as follows: Cell Viability - LYMP2-002 (AID 977).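 Note: plate controls were DMSO only for no effect and 92 µM tetraoctylammonium bromide for full effect.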 The method, boiled down:
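Human lymphoblastoid cells, 2500/well, complete medium; 5 h 37 C settle; compound 24 h 37 C; CellTiter-Glo, 30 min RT; luminescence. Decrease in ATP = cytotoxicity; AC50 via Hill equation.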

A short description of assay [9]: Cell Viability - LYMP2-006 (AID 978).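 Note: cells exposed to compound for 24 hours; % is set by controls: 0 for no effect and ±100 for the full control effect; nearly all actives have a fitted effect of over 60% in size.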 The method, boiled down: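 Cells are seeded at 2500 per well and rested 5 hr at 37 C. Compounds are added across a concentration series for 24 hr at 37 C, after which ATP is quantified by luciferase luminescence.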
Assay [10] in a line: Cell Viability - LYMP2-007 (AID 979).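 Note: cells exposed to compound for 24 h before reading; 0% = DMSO only and the negative end = 92 µM tetraoctylammonium bromide; nearly all actives have a fitted effect of over 60% in size.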 The method, boiled down:
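qHTS cytotoxicity: 2500 cells/well, 5 hr 37 C settle, compound 24 hr 37 C, CellTiter-Glo 30 min RT, luminescence. Decrease in ATP = toxicity. AC50 by standard Hill equation; tetraoctylammonium bromide positive control.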

Assay [11] can be described thus: Cell Viability - LYMP2-012 (AID 982).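 Note: cellular ATP by luciferase luminescence where a drop means cytotoxicity; cells exposed to compound for one day before reading; 0% = DMSO only and full loss = 92 µM tetraoctylammonium bromide; nearly all actives have a fitted effect of over 55% in size.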
A short description of assay [12]: Cell Viability - LYMP2-014 (AID 983).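 Note: plate controls were DMSO only for no effect and 92 µM tetraoctylammonium bromide for full effect; nearly all actives have a fitted effect of over 50% in size.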 The method, boiled down: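 2500 cells/well, 5 hr 37 C; cpd 24 hr 37 C, complete medium; CellTiter-Glo 30 min RT, luminescence; ATP loss = toxicity; AC50 via Hill eqn; tetraoctylammonium bromide positive control.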
A short description of assay [13]: Cell Viability - LYMP2-016 (AID 984).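 Note: cells exposed to compound for 24 hours at 37 °C; % is set by controls: 0 for no effect and ±100 for the full control effect; nearly all actives have a fitted effect of over 55% in size.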 The method, boiled down: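 Cells were seeded at 2500 per well and rested 5 hr before a 24 hr compound exposure at 37 C. Viability was then gauged as cellular ATP by luciferase luminescence, with AC50 values fitted to the Hill equation.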
The nature of assay [14]: Cell Viability - LYMP2-018 (AID 985).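 Note: plate controls were DMSO only for no effect and tetraoctylammonium bromide at 92 µM for full effect; nearly all actives have a fitted effect of over 50% in size.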 The method, boiled down:
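2500 cells/well; 5 hr 37 C; cmpd 24 hr 37 C, complete medium; CellTiter-Glo 30 min RT; luminescence. Tetraoctylammonium bromide positive control. AC50 via Hill fit.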

The nature of assay [15]: Cell Viability - LYMP2-022 (AID 987).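 Note: 0% = DMSO alone and full effect = tetraoctylammonium bromide at 92 µM; nearly all actives have a fitted effect of over 55% in size.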 The method, boiled down: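 Luminescent ATP read-out (CellTiter-Glo, 30 min, RT) after 24 hr, 37 C compound exposure of 2500 human lymphoblastoid cells/well in complete medium. Cytotoxicity taken as concentration-dependent ATP loss; AC50 from standard Hill equation.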
Assay [16] can be described thus: Cell Viability - LYMP2-024 (AID 988).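 Note: plate controls were DMSO only for no effect and 92 µM tetraoctylammonium bromide for full effect; nearly all actives have a fitted effect of over 60% in size.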 The method, boiled down:
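ATP-based luminescence (CellTiter-Glo, 30 min RT) after 24 h compound exposure at 37 C of 2500 lymphoblastoid cells/well; decrease in ATP taken as cytotoxicity. qHTS concentration-response fitted to standard Hill equation for AC50.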

The nature of assay [17]: Cell Viability - LYMP2-026 (AID 989). Note: % is set by controls: 0 for no effect and ±100 for the full control effect; nearly all actives have a fitted effect of over 50% in size. The method, boiled down:
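qHTS cytotoxicity: 2500 cells/well, 5 hr 37 C, compound 24 hr 37 C, CellTiter-Glo 30 min RT, luminescence. Tetraoctylammonium bromide positive control. AC50 via standard Hill fit.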

The nature of assay [18]: Cell Viability - LYMP1-002 - Assay at 24 hr (AID 993). Note: % is set by controls: 0 for no effect and ±100 for the full control effect. The method, boiled down:
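CellTiter-Glo luminescence (intracellular ATP) after 24 h compound exposure, 37 C, in LYMP1-002 human lymphoblastoid cells; decreased ATP taken as cytotoxicity. AC50 from standard Hill fit of concentration-response curves.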

The nature of assay [19]: Cell Viability - LYMP1-002 - Assay at 40 hr (AID 994).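 Note: 0% = DMSO only and full inhibition = 92 µM tetraoctylammonium bromide; nearly all actives have a fitted effect of over 60% in size.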 The method, boiled down: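 qHTS cytotoxicity; 2500 cells/well, 5 hr 37 C settle, compound 40 hr 37 C. CellTiter-Glo, 30 min RT, luminescence (ATP). Concentration-response, Hill fit → AC50. Pos. ctrl tetraoctylammonium bromide.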
The mark [20] stands for this setting: measured here: cell count channel max response.
Where [21] appears, read: measured here: lipid channel max response.

From PubChem BioAssay (NCATS) come the findings set out here.

Molecules are shown by their SMILES. Values joined by “and” are separate entries in the source; they are usually repeats but may differ in a detail not shown here. Equal entries are not always repeated. Records with an inconclusive call do not appear. Active and inactive are the calls of the source. Unless noted, calls come from the whole dose curve; as a rule, active = well fitted curve in the direction sought with a large enough effect; inconclusive = small, poorly fitted or top-dose-only effect, or another doubt; inactive = no such curve, though single readings can be large; an effect the other way counts as inactive or inconclusive.

Sequence of DNA repair nuclease/redox regulator APEX1 (Homo sapiens) (P27695 whole entry, looked up): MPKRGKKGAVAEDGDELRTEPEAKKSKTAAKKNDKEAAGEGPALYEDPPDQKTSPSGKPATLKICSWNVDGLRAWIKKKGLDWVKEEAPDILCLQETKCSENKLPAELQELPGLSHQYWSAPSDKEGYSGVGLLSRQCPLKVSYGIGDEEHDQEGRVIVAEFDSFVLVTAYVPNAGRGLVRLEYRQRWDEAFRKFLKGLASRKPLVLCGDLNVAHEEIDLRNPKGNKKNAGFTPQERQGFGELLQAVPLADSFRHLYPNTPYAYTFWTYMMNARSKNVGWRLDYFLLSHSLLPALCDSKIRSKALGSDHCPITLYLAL
Sequence of Alpha-galactosidase A (Homo sapiens) (P06280 whole entry, looked up): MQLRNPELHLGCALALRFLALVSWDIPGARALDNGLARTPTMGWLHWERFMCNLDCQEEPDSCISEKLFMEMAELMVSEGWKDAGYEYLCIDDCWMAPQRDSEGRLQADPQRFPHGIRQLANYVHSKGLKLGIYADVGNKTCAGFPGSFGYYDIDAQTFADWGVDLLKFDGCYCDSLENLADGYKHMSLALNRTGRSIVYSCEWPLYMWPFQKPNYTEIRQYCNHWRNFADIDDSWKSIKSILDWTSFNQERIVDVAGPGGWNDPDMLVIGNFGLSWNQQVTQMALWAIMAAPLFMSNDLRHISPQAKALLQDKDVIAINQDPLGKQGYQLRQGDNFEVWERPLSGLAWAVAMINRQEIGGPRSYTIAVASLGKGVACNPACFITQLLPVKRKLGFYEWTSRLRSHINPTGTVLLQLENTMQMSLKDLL

For the compound `CC(C)[C@H](CO)Nc1nc(Nc2ccc(C(=O)O)c(Cl)c2)c2ncn(C(C)C)c2n1`, in [1] (at 57.5 µM (top of the series)), the activity change, negative = inhibition is 6.65% (inactive). Also, the max response in assay [1] (setting [20]) amounted to 12.5%; in assay [1] (setting [21]) it was 19.1%.
Consider `COc1ccc(C2Sc3ccccc3N(CCN(C)C)C(=O)C2OC(C)=O)cc1` (configuration not stated), for which the activity change, negative = inhibition in assay [1] (at 57.5 µM (top of the series)) was 6.14% (inactive). The max response was 15.8% in assay [1] (setting [20]) and 23.3% in assay [1] (setting [21]).
For `CC(=O)CCCCn1c(=O)c2c(ncn2C)n(C)c1=O`, the compound was called inactive in assay [2], in assay [3], in [4] and in assay [5]. Further, the activity change, negative = inhibition in assay [1] (at 25.7 µM (top of the series)) was -2.17% (inactive); in [1] (at 57.5 µM (top of the series)) it was 7.3% (inactive). The max response is 6.56% and 15.7% in [1] (setting [20]); 4.54% and 26.5% in assay [1] (setting [21]).
For the compound `Nc1ncnc2c1ncn2[C@@H]1O[C@@H](CO)[C@H](O)[C@H]1O`, in assay [1] (at 25.7 µM (top of the series)), the activity change, negative = inhibition was -0.901% (inactive). Moreover, the max response in assay [1] (setting [20]) was -3.51%; in [1] (setting [21]) it was -9.07%.
For the compound `CCCCCCCCCCCC1=C(O)C(=O)C=C(O)C1=O`, the activity change, negative = inhibition in [1] (at 57.5 µM (top of the series)) is 11.6% (inactive) and 5.79% (inactive). For the same compound, the max response in [1] (setting [20]) is 14.8% and -11.9%; in [1] (setting [21]) it was 24.3% and -12.6%.
As to `O=C1NC(=O)C(c2ccccc2)(c2ccccc2)N1`, the Potency entry in assay [6], in assay [8], in assay [9], in assay [10], in assay [11] and in assay [12] was “inactive” in each case. The Potency result in assay [13], in assay [14], in assay [15], in assay [16], in assay [17] and in [18] was “inactive” in each case. The Potency entry in assay [19] is “inactive”. Moreover, the compound was classed as inactive in assay [7], in [2], in [3], in assay [4] and in assay [5]. In addition, the activity change, negative = inhibition in assay [1] (at 57.5 µM (top of the series)) was 7.13% (inactive) and 0.319% (inactive). In addition, the max response in assay [1] (setting [20]) was 12.1% and -15.7%; in assay [1] (setting [21]) it was 24.5% and -14.7%.
`c1ccc2c(Cc3c[nH]c4ccccc34)c[nH]c2c1`: in assay [1] (at 57.5 µM (top of the series)), the activity change, negative = inhibition is 12.9% (inactive). The max response in assay [1] (setting [20]) was 7.31%; in assay [1] (setting [21]), 20.3%.
With `C[C@@H](O)[C@H]1C(=O)N2C(C(=O)O)=C(S[C@@H]3CN[C@H](C(=O)N(C)C)C3)[C@H](C)[C@H]12`, in assay [1] (at 25.7 µM (top of the series)), the activity change, negative = inhibition was -1.28% (inactive). In addition, the max response in assay [1] (setting [20]) was -4.15%; in assay [1] (setting [21]), -5.75%.
Turning to `Cc1cccc(C)c1OCC(C)N` (configuration not stated), the activity change, negative = inhibition in assay [1] (at 57.5 µM (top of the series)) was 1.76% (inactive) and 1.1% (inactive). The max response in assay [1] (setting [20]) was 8.91% and -0.493%; in [1] (setting [21]), 19.3% and 0.0191%. Further, the compound was called inactive in assay [4] and in assay [5].
